Only some compounds are listed: those with a hit (about 12% of all), similar ones and a draw of the others.
ROMK primary – human ROMK K+ channel modulation, primary screen; 130,000 tested, 2% active; P48048; B-score at 10 µM; AID 1918; Tet-inducible ROMK, thallium flux fluorescence; actives lie on both sides;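 active means signal ratio slope over the read window, or its plate-corrected B-score, at least 3 SD from the plate mean, either direction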;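 further: B-score of the F/F0 ratio slope over 7 to 12 s after thallium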
WT yeast gro inh – growth inhibition of WT yeast, mitochondrial fusion screen; mitochondrial fusion phenotypic screen, WT strain; inhibition, % at 10 µM; 190,000 tested, 2.1% active; AID 1362; in the data active means inhibition above about 58%; tested in S. cerevisiae
KCC2 mod – KCC2 (human) Cl- transport modulation | Q9H2X9 | 190,000 tested, 2.2% active | AID 1456 | KCC2 cells, thallium flux FluoZin-2 fluorescence | B-score of Tl+ flux slope (higher = more flux/activation; lower = inhibition) at 10 µM;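 active means thallium flux slope and its plate-corrected score both differing from the plate sample mean at a set confidence after two filtering rounds, in either direction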;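 further: slope of fluorescence scaled to starting intensity during 10 to 20 s after thallium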
Target sequence (Q9H2X9 whole entry, looked up): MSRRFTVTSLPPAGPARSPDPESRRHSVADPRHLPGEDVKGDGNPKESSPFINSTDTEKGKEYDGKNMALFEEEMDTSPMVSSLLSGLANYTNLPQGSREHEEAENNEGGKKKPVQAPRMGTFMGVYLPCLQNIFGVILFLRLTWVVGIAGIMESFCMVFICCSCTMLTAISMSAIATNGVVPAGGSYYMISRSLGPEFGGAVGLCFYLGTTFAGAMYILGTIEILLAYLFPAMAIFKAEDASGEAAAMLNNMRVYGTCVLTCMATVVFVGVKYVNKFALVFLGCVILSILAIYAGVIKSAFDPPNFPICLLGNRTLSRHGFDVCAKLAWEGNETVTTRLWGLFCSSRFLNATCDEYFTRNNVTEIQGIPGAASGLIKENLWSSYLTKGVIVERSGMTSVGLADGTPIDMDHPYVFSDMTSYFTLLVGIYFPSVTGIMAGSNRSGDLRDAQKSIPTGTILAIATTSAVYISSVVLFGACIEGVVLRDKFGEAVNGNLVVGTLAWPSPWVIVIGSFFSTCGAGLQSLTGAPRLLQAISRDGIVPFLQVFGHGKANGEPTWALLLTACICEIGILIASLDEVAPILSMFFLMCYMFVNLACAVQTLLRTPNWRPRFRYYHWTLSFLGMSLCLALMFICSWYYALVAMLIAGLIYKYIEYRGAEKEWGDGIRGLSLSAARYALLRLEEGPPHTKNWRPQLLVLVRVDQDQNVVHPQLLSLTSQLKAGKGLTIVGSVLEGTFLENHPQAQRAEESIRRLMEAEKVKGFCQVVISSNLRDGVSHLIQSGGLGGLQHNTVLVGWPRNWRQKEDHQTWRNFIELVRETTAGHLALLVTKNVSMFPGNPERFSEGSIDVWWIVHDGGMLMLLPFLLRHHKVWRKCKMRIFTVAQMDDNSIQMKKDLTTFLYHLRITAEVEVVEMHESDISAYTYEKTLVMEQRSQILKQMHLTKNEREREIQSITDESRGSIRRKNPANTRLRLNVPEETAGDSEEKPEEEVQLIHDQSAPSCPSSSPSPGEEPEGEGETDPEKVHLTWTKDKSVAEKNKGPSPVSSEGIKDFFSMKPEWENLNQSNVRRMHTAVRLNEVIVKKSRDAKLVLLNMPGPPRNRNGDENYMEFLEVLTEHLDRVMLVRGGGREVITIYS
Calpain2 inh – inhibitors of pig calpain II; 220,000 tested, 0.37% active; purified calpain II, fluorogenic peptide substrate, 30 min; inhibition, % at 16 µM;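 active means inhibition above about 50%, limit read from the data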
L major viab – inhibitors of Leishmania major promastigote growth; Leishmania major promastigotes, resazurin fluorescence viability; inhibition, % at 10 µM; 200,000 tested, 9% active; AID 1063; in the data active means inhibition above about 50%;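 further: promastigotes grown with compound for 44 hours at 28 °C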
* = called active by the depositor; i = inactive; / = no result shown.

SMILES	ROMK primary	WT yeast gro inh	KCC2 mod	Calpain2 inh	L major viab
CC1=CC(C)(C)Nc2ccc(C)cc21	/	25.5	0.84	-15.3	-2.8
N#C/C(=C/c1cn(-c2ccccc2)nc1-c1cccc(OCc2ccc(F)cc2)c1)C(=O)NCCCn1ccnc1	/	50.3	2.23	-46.3	100.4*
CCN(CC)C1=NS(=O)(=O)c2cc([N+](=O)[O-])ccc21	0.418	-16.3	1.05	8.7	99.9*
Cc1nc(NC(=O)c2ccccc2)sc1-c1csc(Nc2ccc(Cl)cc2Cl)n1	/	10.3	0.722	-308.7	53.9*
O=C(CSc1nnc(COc2ccccc2)n1-c1ccccc1)c1cccs1	/	16.0	-2.55	31.3	12.2
O=C(COC(=O)/C=C/c1nc2ccccc2s1)Nc1cccc(Cl)c1Cl	-0.00904	7.2	-1.4	12.9	58.8*
Cc1ccc2cc(CCNC(=O)C(C)C)c(=O)[nH]c2c1C	/	5.2	0.112	6.8	-6.2
COc1ccccc1Nc1ccc(S(=O)(=O)N2CCCCC2)cc1[N+](=O)[O-]	/	-10.0	0.47	-4.4	1.3
O=C1COc2ccc(C(=O)C[n+]3cccc(O)c3)cc2N1	/	/	0.0356	-9.2	/
CCOCCCNC(=O)CN1C(=O)/C(=C/c2ccccc2)Sc2ccccc21	-2.19	-9.2	-1.67	-9.3	-0.6
O=c1[nH]c(/C(Cl)=C/c2c(F)cccc2Cl)nc2cc(Cl)ccc12	1.05	1.5	2.66	-1.2	79.4*
O=C(CNS(=O)(=O)c1ccccc1Br)OCC(=O)N1CCc2ccccc21	-0.0792	-7.0	-2.6	0.0	-1.6
O=C(CCn1nc(-c2ccccc2)c2ccccc2c1=O)NN1CCOCC1	1.35	-2.0	1.73	0.8	-1.6
Cn1c(O)c(N=Nc2nc(-c3ccccc3)cs2)c2ccccc21	2.77*	6.8	51.7*	-25.4	65.8*
Cc1nnc(-c2cnn(C)c2N)n1Cc1ccc2c(c1)OCO2	0.0627	-1.4	-0.708	-23.6	-1.6
O=C(/C=C/c1cccc([N+](=O)[O-])c1)N1CCN(S(=O)(=O)c2cccs2)CC1	-0.566	17.4	-0.114	13.8	66.0*
CCCc1[nH]nc2c1C(C1CCCCC1)C(C#N)=C(N)O2 (stereo not given)	/	3.7	/	-3.5	92.6*
Cc1c(-c2cccc(NC(=O)c3ccco3)c2)nc2ncccn12	0.453	0.2	0.15	i	100.0*
N#Cc1sc2nc(N3CCCCC3)c3c(c2c1N)CCCC3	0.361	72.8*	-0.0988	-27.5	18.4
CCN(CC)S(=O)(=O)c1ccc(NC(=O)Cc2cccs2)cc1	-0.307	-4.7	-1.67	-49.9	-2.7
CN(C)C(=O)N(CCCN1CCOCC1)Cc1cccc2ccccc12	/	/	-0.828	-18.5	/
COc1cccc(NC(=O)c2cc(CN3C(=O)c4ccccc4C3=O)ccc2OC)c1	/	10.2	0.5	31.8	88.7*
O=C(CSc1nnc(-c2ccco2)o1)c1ccc(O)cc1O	-0.95	-1.3	-0.00022	-11.5	2.7
CCOC(=O)C(=O)Nc1ccc(F)cc1	-0.519	-16.2	/	-1.0	-6.3
Cn1ncc(Cl)c1C(=O)Nc1ccc(Cl)cn1	/	-20.9	-0.178	-7.7	-0.8
SMILES	ROMK primary	WT yeast gro inh	KCC2 mod	Calpain2 inh	L major viab
COc1ccc(C2CC(c3ccc(Br)cc3)=NN2C(=S)Nc2ccccc2)cc1 (stereo not given)	0.329	35.3	1.55	-34.6	79.0*
CCOc1ccc2nc(Cl)c(C3CC(c4ccco4)=NN3S(=O)(=O)c3ccccc3)cc2c1 (stereo not given)	0.504	0.6	-1.21	-72.3	99.9*
OCC1(Cc2ccccc2)CCN(Cc2ccc(-c3ccco3)cc2)CC1	-1.98	2.6	1.5	-53.8	90.6*
CCCN1C(=O)/C(=C2\SC(N3CCCCC3)=NC2=O)c2ccccc21	1.46	5.7	-0.7	-4.5	63.9*
CCN(C1CCCCC1)S(=O)(=O)c1cc(C)ccc1OC	-1.65	-0.9	-0.4	3.6	0.1
COc1ccc(OC)c(NC(=O)COC(=O)Cc2ccc(Br)cc2)c1	/	66.8*	-2.13	29.7	4.1
Cc1ccc(C)c(Cc2c(C)nc3c(C(=O)NCc4ccc5c(c4)OCO5)cnn3c2C)c1	0.168	46.0	1.48	-5.4	44.0
CCOC(=O)c1ccc(NC(=S)NCCc2ccccc2F)cc1	0.285	58.5*	0.728	26.5	18.7
CC(C)[C@H](NS(=O)(=O)c1ccccc1)C(=O)OCn1nnc2ccccc2c1=O	1.57	-8.6	/	-6.9	-1.5
Cc1nnc2sc(SCC(=O)Nc3nccs3)nn2c1=O	/	1.6	0.296	27.6	92.0*
Cc1ccc(O)c(-c2cc3ccccc3[nH]2)c1	-0.0347	18.3	0.571	i	59.0*
CSc1ccccc1C(=O)Nc1cc(C)ccc1C	/	3.6	0.588	26.7	5.4
COc1ccc(CCNC(=O)c2cc(C(=O)c3cc(C)ccc3O)cn(CCc3ccc(OC)cc3)c2=O)cc1	-1.34	-6.6	-0.261	0.5	95.6*
COC(=O)c1ccc(NC(=O)Nc2ccc(OC)cc2)cc1	-0.401	9.7	0.624	42.1	40.5
CCC1CCC2(CC1)NC(=O)N(CC(=O)Nc1cc(C)on1)C2=O (stereo not given)	-0.0556	11.1	1.78	12.8	62.3*
O=C(CSc1nc(NS(=O)(=O)c2ccccc2)cc(=O)[nH]1)Nc1ccc(F)cc1	0.112	-8.2	0.676	10.7	0.5
O=C(Oc1c(CN2CCOCC2)cc(Cl)c2cccnc12)c1ccccc1	2.53	-4.6	-0.521	13.2	100.3*
CC(C)(C)C1CCC2(CC1)NC(=S)N(c1ccccc1)N2 (stereo not given)	0.234	40.9	-0.657	21.6	58.4*
CC(NC(=S)Nc1ccccc1Cl)C(c1cccs1)N1CCCC1 (stereo not given)	-0.4	24.2	1.38	25.7	84.2*
CC(=O)C1=C(C)NC(=O)CC1c1ccc(Br)cc1 (stereo not given)	0.229	-19.1	-0.0774	14.6	-8.1
NC(=S)n1[nH]c(-c2ccc([N+](=O)[O-])cc2)c(N=Nc2ccc(O)cc2)c1=O	0.00681	-14.2	/	-42.2	97.5*
COc1ccc(S(=O)(=O)N2CCOCC2)cc1NC(=O)CSc1cccc[n+]1[O-]	/	/	1.49	14.0	/
CC(C)Cc1nnc(NC(=O)CSc2nc(O)c(Cc3ccccc3)c(=O)[nH]2)s1	0.407	-2.9	-0.636	4.2	-6.9
Cc1ccccc1C(=O)N1CCc2cc(-c3nc(NC(=O)Cc4ccc5c(c4)OCO5)sc3C)ccc21	0.3	36.5	-0.0153	-82.4	98.8*
Nn1c(SCC(=O)Nc2ccc(S(N)(=O)=O)cc2)nnc1C(F)(F)F	/	/	1.35	3.6	/
SMILES	ROMK primary	WT yeast gro inh	KCC2 mod	Calpain2 inh	L major viab
c1ccc(-c2nc(-c3nccc4ccccc34)oc2-c2ccccc2)cc1	/	/	-0.0565	-179.6	/
O=C(NCCCN1CCOCC1)C(=O)N/N=C/c1ccc(F)cc1	1.27	-4.6	-1.08	-14.9	-10.9
COc1ccc(N2CCN(C(=O)CN3CCN(C(c4ccccc4)c4ccccc4)CC3)CC2)cc1	-0.816	10.8	0.848	0.2	28.6
COC(=O)N/N=C/c1cn(Cc2ccc(F)cc2)c2ccccc12	/	/	0.569	-26.3	/
CC(C)C(=O)Nc1cccc(C(=O)Nc2nnc(C(C)(C)C)s2)c1	/	1.6	0.724	23.0	5.7
c1ccc(-c2ccccc2OCCCCN2CCCCC2)cc1	-2.14	3.7	0.0114	18.6	95.0*
CC(C)C(=O)N=C1SC2CS(=O)(=O)CC2N1Cc1ccccc1 (stereo not given)	-0.158	-14.1	0.922	24.5	52.1*
